For 10 compounds, outcome and AC50 results are on record in PubChem BioAssay (EPA / NIEHS).

Molecules are shown by their SMILES. Records with an inconclusive call do not appear. Calls of active or inactive are those of the source. The calls were made as follows, unless noted: active = hit-call score of the fitted dose curve at least 0.9, where 1 is the maximum; inconclusive = response in the unintended direction; inactive = score below 0.9.

Assay [1] has as its target Nuclear receptor subfamily 1 group I member 3 (Homo sapiens) (UniProt Q14994). Nature of the assay: ATG_CAR_TRANS: Attagene TRANS-FACTORIAL HepG2 Assay for human Constitutive Androstane Receptor (CAR) (AID 2282969).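 Also: activators raise reporter mRNA above DMSO so AC50 marks induction.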 Particulars: HepG2 Attagene TRANS-FACTORIAL CAR reporter. The method in brief: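 Signal is reporter mRNA induction relative to DMSO, measured 24 h after dosing by RT-PCR with fluorescent primer extension and capillary electrophoresis. Human HepG2 liver cells carried transiently transfected chimeric NR-Gal4/GAL4-UAS reporter constructs.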

The nature of assay [2]: ATG_M_19_TRANS: Attagene TRANS-FACTORIAL HepG2 Assay for M19 Transcription Factor (Internal Marker) (AID 2282974). Particulars: HepG2 Attagene TRANS-FACTORIAL M19 internal marker reporter. The method in brief:
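Using RT-PCR and capillary electrophoresis, reporter mRNA from transiently transfected human HepG2 cells was quantified following 24 h exposure; activity was fitted in the positive direction against DMSO.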

The target in assay [3] is human Thyroid Receptor alpha (THRa1), THRA (gene 7067) (UniProt P10827). Nature of the assay: ATG_THRa1_TRANS: Attagene TRANS-FACTORIAL HepG2 Assay for human Thyroid Receptor alpha (THRa1) (AID 2283014). The method in brief:
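Measured here is mRNA from a GAL4-UAS reporter in transfected HepG2 cells carrying a Gal4-fused receptor, 24 h post-dose. DMSO served as negative control and baseline.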

Assay [4] is described as follows: CCTE_Harrill_HTTr_Viability_MCF7: CCTE's 6-hour Cell Viability Assessment for the High-Throughput Transcriptomics (HTTr) Platform, in MCF-7 cells cultured in DMEM + 10% fetal bovine serum, Harrill Lab (AID 2284010; active = hit-call score of the fitted dose curve at least 0.9, where 1 is the maximum; inactive = score below 0.9). The method in brief: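 Read-out is propidium iodide gain of signal by high-content imaging, reflecting membrane integrity loss. Measurements are taken 6 h after dosing, eight concentrations per chemical, with DMSO serving as baseline for bidirectional curve fitting.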

A short description of assay [5]: CCTE_Harrill_HTTr_Apoptosis_MCF7: CCTE's 6-hour Apoptosis Assessment for the High-Throughput Transcriptomics (HTTr) Platform, in MCF-7 cells cultured in DMEM + 10% fetal bovine serum, Harrill Lab (AID 2284011; active = hit-call score of the fitted dose curve at least 0.9, where 1 is the maximum; inactive = score below 0.9). The method in brief:
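Apoptosis in MCF-7 cells grown in DMEM with 10% fetal bovine serum was scored after a six hour exposure by high content imaging of caspase-3/7 activation (CellEvent Caspase 3/7 Green), with DMSO serving as negative control and baseline.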

A short description of assay [6]: ATG_PPRE_CIS: Attagene CIS-FACTORIAL HepG2 Assay for human Peroxisome Proliferator-activated Response Element (PPRE) (AID 2282958; active = hit-call score of the fitted dose curve at least 0.9, where 1 is the maximum; inactive = score below 0.9). Particulars: HepG2 PPRE cis-element reporter, Attagene transcription factor profiling; actives raise or lower the signal. The procedure, abridged:
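Measured endpoint: PPRE-controlled reporter mRNA, detected by RT-PCR and capillary electrophoresis fluorescence, from transiently transfected HepG2 cells 24 h after dosing. Curves fitted in both directions using DMSO baseline.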

Assay [7] in a line: ATG_GAL4_TRANS: Attagene TRANS-FACTORIAL HepG2 Assay for GAL4 (Internal Marker) (AID 2282976). Particulars: HepG2 Attagene TRANS GAL4 internal marker reporter. The method in brief: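 Liver HepG2 line bearing multiplexed GAL4-UAS reporter constructs; 24 h chemical treatment. Transcripts were quantified as fluorescent fragments on capillary electrophoresis after RT-PCR and HpaI cut, with activity fitted upward from DMSO.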

The target in assay [8] is Bile acid receptor (Homo sapiens) (UniProt Q96RI1). The experiment in a line: ATG_FXR_TRANS: Attagene TRANS-FACTORIAL HepG2 Assay for Farnesoid X Receptor (FXR) (AID 2282979).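 Also: hits raise reporter mRNA above DMSO so AC50 marks FXR activation.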 The note with it: HepG2 Attagene TRANS FXR-GAL4 reporter transcription. The procedure, abridged: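 After 24 h chemical treatment of transfected HepG2 cells, GAL4-UAS reporter transcripts driven by an exogenous FXR-GAL4 fusion were measured by RT-PCR and capillary electrophoresis. Increases over DMSO were fitted.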
Chain of Bile acid receptor (Homo sapiens) (Q96RI1 whole entry, looked up, the tested form may be a part): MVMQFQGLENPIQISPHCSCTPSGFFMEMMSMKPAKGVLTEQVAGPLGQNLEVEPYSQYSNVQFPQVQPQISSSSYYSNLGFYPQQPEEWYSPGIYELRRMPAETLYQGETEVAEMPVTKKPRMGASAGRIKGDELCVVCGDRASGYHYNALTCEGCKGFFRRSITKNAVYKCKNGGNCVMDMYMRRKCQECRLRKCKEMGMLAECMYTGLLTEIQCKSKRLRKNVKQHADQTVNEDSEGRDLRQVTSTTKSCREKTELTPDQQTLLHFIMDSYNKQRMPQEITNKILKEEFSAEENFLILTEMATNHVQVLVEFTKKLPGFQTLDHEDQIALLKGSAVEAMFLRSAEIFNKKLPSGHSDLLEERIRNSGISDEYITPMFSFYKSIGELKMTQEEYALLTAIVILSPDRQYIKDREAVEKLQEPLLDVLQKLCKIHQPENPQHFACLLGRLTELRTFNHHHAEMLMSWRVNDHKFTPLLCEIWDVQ

Assay [9] concerns the target Oxysterols receptor LXR-alpha (Homo sapiens) (UniProt Q13133). Nature of the assay: ATG_LXRa_TRANS: Attagene TRANS-FACTORIAL HepG2 Assay for human Liver X Receptor alpha (LXRa) (AID 2282980). The note with it: HepG2 Attagene TRANS reporter, LXRa transactivation. The procedure, abridged: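 In this multiplexed TRANS system, compounds act on HepG2 cells carrying GAL4-UAS reporter units and a receptor-GAL4 fusion for 24 h. Induced reporter RNA is amplified, fluorescently labelled and sized by capillary electrophoresis, with DMSO as baseline.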

Assay [10] can be described thus: ATG_M_06_TRANS: Attagene TRANS-FACTORIAL HepG2 Assay for M06 Transcription Factor (Internal Marker) (AID 2282983).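 Also: reporter transcript level by RT-PCR then capillary electrophoresis fluorescence.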 Particulars: HepG2 Attagene TRANS M06 internal marker reporter. The procedure, abridged: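 Multi-reporter-transfected HepG2, 24 h treatment; reporter transcripts quantified via RT-PCR, primer-extension labelling and CE. DMSO-normalized gain-of-signal fit.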

The target of assay [11] is Peroxisome proliferator-activated receptor gamma (Homo sapiens) (UniProt P37231). Nature of the assay: ATG_PPARg_TRANS: Attagene TRANS-FACTORIAL HepG2 Assay for human Peroxisome Proliferator-activated Receptor-gamma (PPARg) (AID 2283007). The method in brief: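 Endpoint reflects upward reporter mRNA change versus DMSO controls. Setup: transiently transfected HepG2, GAL4-UAS reporters driven by chimeric NR-Gal4, 24 h incubation, RT-PCR with capillary electrophoresis read-out.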
Chain of Peroxisome proliferator-activated receptor gamma (Homo sapiens) (P37231 whole entry, looked up, the tested form may be a part): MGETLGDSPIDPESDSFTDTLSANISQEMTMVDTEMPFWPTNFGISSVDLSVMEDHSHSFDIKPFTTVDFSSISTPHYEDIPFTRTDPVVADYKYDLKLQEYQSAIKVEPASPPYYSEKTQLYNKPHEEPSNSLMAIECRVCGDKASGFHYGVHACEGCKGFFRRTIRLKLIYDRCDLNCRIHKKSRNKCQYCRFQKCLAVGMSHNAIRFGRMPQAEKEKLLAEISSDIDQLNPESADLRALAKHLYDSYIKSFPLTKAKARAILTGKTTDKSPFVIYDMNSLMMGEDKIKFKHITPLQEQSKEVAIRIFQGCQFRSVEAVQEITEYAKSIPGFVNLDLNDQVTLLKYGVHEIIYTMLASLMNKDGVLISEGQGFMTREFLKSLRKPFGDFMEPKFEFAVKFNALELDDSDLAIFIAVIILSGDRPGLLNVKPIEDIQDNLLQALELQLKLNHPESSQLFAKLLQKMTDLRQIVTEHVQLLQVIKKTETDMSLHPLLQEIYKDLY

Assay [12] can be described thus: ATG_VDRE_CIS: Attagene CIS-FACTORIAL HepG2 Assay for human Vitamin D Receptor Element (VDRE) (AID 2282968; active = hit-call score of the fitted dose curve at least 0.9, where 1 is the maximum; inactive = score below 0.9). Particulars: HepG2 VDRE cis-reporter transcription, actives raise or lower the signal. The method in brief: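 Readout is VDRE-driven reporter mRNA reflecting endogenous factor activity in human HepG2 cells, sampled 24 h post-dose. Quantification used labelled RT-PCR products separated by capillary electrophoresis; bidirectional analysis relative to DMSO.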

Assay [13] concerns the target Glucocorticoid receptor (Homo sapiens) (UniProt P04150). The experiment in a line: ATG_GR_TRANS: Attagene TRANS-FACTORIAL HepG2 Assay for human Glucocorticoid Receptor (GR) (AID 2282978).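 Also: activators score as hits since higher reporter transcript over DMSO is fitted.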 Particulars: HepG2 Attagene TRANS GR reporter, mRNA transcription. The method in brief: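 Exogenous NR-GAL4 fusion activity was assessed through induced GAL4-UAS reporter transcripts in transfected human HepG2 cells, quantified after 24 h by RT-PCR and fluorescent capillary electrophoresis with DMSO as baseline.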

In assay [14] the target is Oxysterols receptor LXR-beta (Homo sapiens) (UniProt P55055). Nature of the assay: ATG_LXRb_TRANS: Attagene TRANS-FACTORIAL HepG2 Assay for human Liver X Receptor beta (LXRb) (AID 2282981). The note with it: HepG2 Attagene TRANS GAL4-LXRb reporter, mRNA. The method in brief:
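After 24 h chemical treatment of transfected HepG2 cells carrying exogenous NR-Gal4 chimeras, reporter mRNA was quantified by fluorescent RT-PCR and capillary electrophoresis; activity taken as increase over DMSO controls.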

The nature of assay [15]: TOX21_p53_BLA_p4_viability: Viability Assessment in the Tox21 HCT-116 p53 Agonism Beta-lactamase Assay, Phase 4 (AID 2283597).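 Also: hits lower the luminescence signal meaning cytotoxicity.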 The method in brief: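 In this multiplexed secondary endpoint, HCT116 cells (4000 per well, compound at 5 h, 16 h treatment) received CellTiter-Glo after the beta-lactamase read. Luminescence after 30 min RT reflects ATP, and falling signal marks cytotoxicity.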

For assay [16], the target named is human Peroxisome Proliferator-activated Receptor delta (PPARd), PPARD (gene 5467) (UniProt Q03181). The experiment in a line: ATG_PPARd_TRANS: Attagene TRANS-FACTORIAL HepG2 Assay for human Peroxisome Proliferator-activated Receptor delta (PPARd) (AID 2283002). The method in brief:
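Transient HepG2 transfection (multiple GAL4-UAS RTUs, chimeric receptor-Gal4); 24 h dosing; total RNA → oligo(dT) RT → PCR → 6-FAM primer extension → HpaI cut → CE. Positive direction vs DMSO.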

Assay [17] addresses human RAR-related Orphan Receptor beta (RORb), RORB (gene 6096) (UniProt Q92753). Nature of the assay: ATG_RORb_TRANS: Attagene TRANS-FACTORIAL HepG2 Assay for human RAR-related Orphan Receptor beta (RORb) (AID 2283010). The procedure, abridged:
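Transfect HepG2 with multiple GAL4-UAS reporter transcription units; dose chemicals for 24 h; isolate RNA, reverse-transcribe and PCR-amplify reporter sequences; label, digest and resolve fragments by capillary electrophoresis; fit increases relative to DMSO.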

Assay [18] has as its target human Vitamin D Receptor (VDR), VDR (gene 7421) (UniProt P11473). The experiment in a line: ATG_VDR_TRANS: Attagene TRANS-FACTORIAL HepG2 Assay for human Vitamin D Receptor (VDR) (AID 2283022). The method in brief: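 Multiplexed TRANS reporter in HepG2; 24 h treatment; reporter mRNA by RT-PCR plus capillary electrophoresis; upregulation scored relative to DMSO.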
The nature of assay [19]: ACEA_ER_AUC_viability: ACEA Biosciences xCELLigence Real-Time Cell Analysis on Estrogen Receptor Agonism for Viability (AID 2283782).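 Also: hit means loss of impedance signal meaning reduced cell growth or viability.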 The procedure, abridged:
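Viability endpoint: reduced impedance area under the curve relative to DMSO, recorded by real-time electrode sensing over ~80 h of continuous exposure. Duplicate plates of T47D in hormone-depleted medium; eight concentrations, 1:4 dilutions, 100 uM maximum.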

Assay [20] concerns the target Retinoic acid receptor RXR-alpha (Homo sapiens) (UniProt P19793). The experiment in a line: ATG_RXRa_TRANS: Attagene TRANS-FACTORIAL HepG2 Assay for human Retinoid X Receptor alpha (RXRa) (AID 2283012). The method in brief:
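Measures exogenous chimeric NR-GAL4 activity in transfected HepG2 liver cells after 24 h of dosing. Induced reporter mRNA was detected by RT-PCR with capillary electrophoresis, and gain of signal was analysed against DMSO.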

A word on the AC50: it is the concentration at which the activity in the assay is half-maximal.

Chain of human Thyroid Receptor alpha (THRa1), THRA (gene 7067) (P10827 whole entry, looked up, the tested form may be a part): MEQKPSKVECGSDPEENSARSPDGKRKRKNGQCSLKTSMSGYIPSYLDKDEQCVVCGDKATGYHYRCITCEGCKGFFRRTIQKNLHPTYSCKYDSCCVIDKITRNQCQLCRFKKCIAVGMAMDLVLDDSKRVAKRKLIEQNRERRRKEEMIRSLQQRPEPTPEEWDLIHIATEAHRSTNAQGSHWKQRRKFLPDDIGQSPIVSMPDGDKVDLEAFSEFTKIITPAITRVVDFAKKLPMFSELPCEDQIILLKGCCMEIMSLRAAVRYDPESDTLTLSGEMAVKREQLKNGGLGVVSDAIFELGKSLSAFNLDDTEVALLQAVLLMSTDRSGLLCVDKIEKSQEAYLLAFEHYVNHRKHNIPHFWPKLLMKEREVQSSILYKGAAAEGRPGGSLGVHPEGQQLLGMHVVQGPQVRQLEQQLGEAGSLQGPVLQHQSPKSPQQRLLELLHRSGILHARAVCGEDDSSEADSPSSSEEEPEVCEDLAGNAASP
Chain of human Vitamin D Receptor (VDR), VDR (gene 7421) (P11473 whole entry, looked up): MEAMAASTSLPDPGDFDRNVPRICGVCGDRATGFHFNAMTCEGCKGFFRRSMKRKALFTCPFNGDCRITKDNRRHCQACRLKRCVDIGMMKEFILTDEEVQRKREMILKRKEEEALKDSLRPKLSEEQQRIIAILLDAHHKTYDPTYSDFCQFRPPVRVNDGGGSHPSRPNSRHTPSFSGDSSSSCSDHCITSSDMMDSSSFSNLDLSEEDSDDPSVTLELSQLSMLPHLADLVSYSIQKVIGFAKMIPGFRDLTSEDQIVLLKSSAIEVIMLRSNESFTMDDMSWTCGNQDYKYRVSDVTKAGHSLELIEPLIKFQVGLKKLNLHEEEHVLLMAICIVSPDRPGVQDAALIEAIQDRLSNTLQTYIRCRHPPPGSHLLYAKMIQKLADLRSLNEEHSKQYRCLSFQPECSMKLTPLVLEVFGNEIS
Chain of Nuclear receptor subfamily 1 group I member 3 (Homo sapiens) (Q14994 whole entry, looked up, the tested form may be a part): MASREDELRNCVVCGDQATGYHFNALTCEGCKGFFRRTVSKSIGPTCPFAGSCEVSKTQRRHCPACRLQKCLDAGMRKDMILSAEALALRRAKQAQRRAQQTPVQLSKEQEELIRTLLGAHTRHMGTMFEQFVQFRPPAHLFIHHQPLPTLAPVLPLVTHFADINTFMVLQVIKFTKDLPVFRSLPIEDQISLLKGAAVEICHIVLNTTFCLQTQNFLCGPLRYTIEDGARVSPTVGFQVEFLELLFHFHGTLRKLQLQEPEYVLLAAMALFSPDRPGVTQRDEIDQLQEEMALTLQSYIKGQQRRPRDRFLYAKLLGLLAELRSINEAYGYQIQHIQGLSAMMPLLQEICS
Chain of Glucocorticoid receptor (Homo sapiens) (P04150 whole entry, looked up, the tested form may be a part): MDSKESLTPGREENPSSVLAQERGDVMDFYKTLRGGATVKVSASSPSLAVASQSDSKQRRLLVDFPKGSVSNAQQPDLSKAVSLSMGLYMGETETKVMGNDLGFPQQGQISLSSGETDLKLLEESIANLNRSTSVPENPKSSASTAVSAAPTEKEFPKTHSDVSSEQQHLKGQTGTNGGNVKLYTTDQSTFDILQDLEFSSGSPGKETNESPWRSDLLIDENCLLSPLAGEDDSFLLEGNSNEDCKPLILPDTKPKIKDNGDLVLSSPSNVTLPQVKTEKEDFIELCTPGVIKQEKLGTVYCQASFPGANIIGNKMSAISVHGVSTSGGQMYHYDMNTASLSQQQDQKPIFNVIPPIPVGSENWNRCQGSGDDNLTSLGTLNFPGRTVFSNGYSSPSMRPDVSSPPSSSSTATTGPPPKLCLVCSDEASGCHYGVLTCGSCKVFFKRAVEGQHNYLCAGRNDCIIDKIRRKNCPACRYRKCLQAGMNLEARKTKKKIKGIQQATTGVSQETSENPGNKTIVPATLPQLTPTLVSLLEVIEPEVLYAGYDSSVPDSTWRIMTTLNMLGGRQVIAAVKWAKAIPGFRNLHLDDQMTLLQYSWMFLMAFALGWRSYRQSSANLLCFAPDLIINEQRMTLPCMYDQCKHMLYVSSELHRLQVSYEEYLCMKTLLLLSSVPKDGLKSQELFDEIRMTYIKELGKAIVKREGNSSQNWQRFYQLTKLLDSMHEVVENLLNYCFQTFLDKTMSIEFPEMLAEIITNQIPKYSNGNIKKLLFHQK
Chain of Oxysterols receptor LXR-beta (Homo sapiens) (P55055 whole entry, looked up, the tested form may be a part): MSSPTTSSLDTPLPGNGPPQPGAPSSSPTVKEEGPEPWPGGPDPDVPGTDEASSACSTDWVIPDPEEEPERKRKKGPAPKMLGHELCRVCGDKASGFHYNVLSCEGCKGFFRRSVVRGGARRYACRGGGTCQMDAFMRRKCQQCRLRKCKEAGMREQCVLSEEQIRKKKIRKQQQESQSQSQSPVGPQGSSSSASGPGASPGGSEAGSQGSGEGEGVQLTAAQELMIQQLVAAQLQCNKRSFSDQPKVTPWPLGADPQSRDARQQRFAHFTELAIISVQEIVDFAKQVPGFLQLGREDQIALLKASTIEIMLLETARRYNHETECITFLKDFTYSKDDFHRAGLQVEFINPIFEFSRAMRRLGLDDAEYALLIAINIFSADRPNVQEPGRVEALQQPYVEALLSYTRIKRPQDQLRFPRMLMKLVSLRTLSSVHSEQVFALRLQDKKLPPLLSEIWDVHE
Chain of Oxysterols receptor LXR-alpha (Homo sapiens) (Q13133 whole entry, looked up, the tested form may be a part): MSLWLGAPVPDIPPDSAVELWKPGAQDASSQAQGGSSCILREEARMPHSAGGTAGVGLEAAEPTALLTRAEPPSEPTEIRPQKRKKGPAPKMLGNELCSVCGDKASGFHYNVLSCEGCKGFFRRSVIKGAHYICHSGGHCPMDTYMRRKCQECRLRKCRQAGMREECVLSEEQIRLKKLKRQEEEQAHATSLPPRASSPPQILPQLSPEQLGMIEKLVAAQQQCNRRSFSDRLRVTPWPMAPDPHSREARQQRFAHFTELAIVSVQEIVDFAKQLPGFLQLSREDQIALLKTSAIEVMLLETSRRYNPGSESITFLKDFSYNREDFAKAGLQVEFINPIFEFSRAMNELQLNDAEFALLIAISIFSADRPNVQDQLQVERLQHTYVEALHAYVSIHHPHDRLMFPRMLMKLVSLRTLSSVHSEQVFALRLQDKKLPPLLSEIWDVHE
Chain of human RAR-related Orphan Receptor beta (RORb), RORB (gene 6096) (Q92753 whole entry, looked up, the tested form may be a part): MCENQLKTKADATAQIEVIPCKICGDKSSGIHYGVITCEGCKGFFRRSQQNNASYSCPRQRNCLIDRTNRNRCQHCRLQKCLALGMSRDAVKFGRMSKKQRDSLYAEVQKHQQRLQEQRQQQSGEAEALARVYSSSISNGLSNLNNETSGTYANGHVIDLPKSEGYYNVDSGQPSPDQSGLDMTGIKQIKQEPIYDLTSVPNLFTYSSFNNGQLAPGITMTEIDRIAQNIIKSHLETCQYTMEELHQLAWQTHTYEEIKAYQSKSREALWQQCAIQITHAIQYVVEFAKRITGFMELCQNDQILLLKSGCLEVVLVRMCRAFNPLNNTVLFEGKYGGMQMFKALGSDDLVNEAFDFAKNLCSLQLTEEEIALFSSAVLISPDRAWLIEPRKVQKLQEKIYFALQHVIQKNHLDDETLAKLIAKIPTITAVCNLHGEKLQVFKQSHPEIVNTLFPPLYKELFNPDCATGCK
Chain of human Peroxisome Proliferator-activated Receptor delta (PPARd), PPARD (gene 5467) (Q03181 whole entry, looked up, the tested form may be a part): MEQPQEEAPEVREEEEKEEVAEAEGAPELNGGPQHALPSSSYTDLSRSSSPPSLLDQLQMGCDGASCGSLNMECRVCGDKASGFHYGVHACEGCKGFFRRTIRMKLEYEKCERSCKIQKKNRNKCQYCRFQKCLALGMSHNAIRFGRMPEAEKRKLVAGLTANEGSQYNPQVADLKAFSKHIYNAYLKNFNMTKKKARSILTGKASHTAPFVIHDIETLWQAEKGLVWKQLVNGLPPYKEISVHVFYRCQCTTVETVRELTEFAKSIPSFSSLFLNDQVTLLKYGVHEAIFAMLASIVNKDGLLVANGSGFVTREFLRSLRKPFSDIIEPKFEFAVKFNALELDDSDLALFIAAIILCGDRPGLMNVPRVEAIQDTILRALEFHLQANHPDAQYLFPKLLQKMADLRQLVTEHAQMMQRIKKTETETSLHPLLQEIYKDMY

As for `O=C(C(=O)c1ccccc1)c1ccccc1`, the call in assay [1], in assay [2], in assay [3], in [4] and in assay [5] was inactive.

For the compound `O=C(CC(C(=O)OC1CCCCC1)S(=O)(=O)O)OC1CCCCC1` (stereo not given), the outcome in [6], in [1], in [2], in assay [7], in [8] and in assay [9] was inactive. For the same compound, the outcome in assay [10] and in assay [3] was inactive. Further, the concentration at half-maximal activity (AC50) in [11] is 47.7 µM (active).

With `NC(N)=Nc1nc(CSCCC(N)=NS(N)(=O)=O)cs1`, the call in [6], in assay [12], in assay [7], in [13], in assay [8] and in assay [14] was inactive. In addition, the compound was classed as inactive in [3], in assay [15], in [4] and in assay [5].

With `O=C(O)/C=C/C(=O)O`, the result in assay [7], in assay [13], in assay [9], in assay [10], in [16] and in [17] was inactive. The compound was called inactive in [3], in assay [18], in assay [19], in assay [4] and in [5].

As for `C=CN1CCCCCC1=O`, the call in assay [12], in assay [2], in [7], in [9], in [16] and in assay [18] was inactive.

Turning to `c1ccc(CNc2ncnc3nc[nH]c23)cc1`, the compound was classed as inactive in assay [12], in assay [2], in assay [13], in assay [8], in [9] and in assay [14]. Also, the result in assay [20], in assay [3], in assay [15], in assay [19], in assay [4] and in [5] was inactive.

As for `CC1(C)S[C@@H]2[C@H](NC(=O)[C@H](N)c3ccccc3)C(=O)N2[C@H]1C(=O)O`, the result in assay [6], in assay [7], in assay [13], in assay [9], in assay [14] and in assay [10] was inactive. For the same compound, the compound was called inactive in assay [11], in assay [17], in assay [3] and in assay [15].

In the case of `N#CCN(CC#N)CCN(CC#N)CC#N`, the compound was called inactive in assay [12], in [2], in [7], in assay [13], in [18] and in assay [19].

As for `CC(=O)O[C@]1(C(C)=O)CC[C@H]2[C@@H]3C=C(C)C4=CC(=O)CC[C@]4(C)[C@H]3CC[C@@]21C`, the outcome in assay [4] and in assay [5] was inactive.

On to `C/C=C(\C)C(=O)OCC/C=C\CC`, for which the result in assay [12], in [1], in assay [2], in [7], in [8] and in assay [9] was inactive. Also, the result in assay [20], in assay [18] and in assay [19] was inactive.
